NS1 function inh: blocks influenza NS1 protein function. Potency, µM (series often up to 46.1 µM), for inactives: at the top dose activity, positive = more growth. 270,000 compounds, 0.4% hits. AID 2326; calls by dose curve; also: potency is read from the fitted curve at half-maximal effect; actives are rising curves; nearly all actives have a fitted effect of over 50% in size
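Read-out: OD600 growth recovery of NS1-expressing budding yeast. Cells grown overnight at 30C in -URA glucose medium, washed, resuspended and diluted 1:100 in 2% galactose assay medium, pH 6.0. Same strain lacking NS1 served as positive control.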
Pf growth 96h: P. falciparum growth inhibition at 96 hours; P. falciparum luciferase reporter growth, 96 h; Potency, µM (doses to about 28.7 µM), for inactives: at the top dose activity change, negative = inhibition, actives largely listed as inhibitors; 320,000 compounds, 6.9% hits; also: potency is read from the fitted curve at half-maximal effect; % is scaled to controls: 0 for no effect and ±100 for the full control effect
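P. falciparum expressing integrated firefly luciferase, in erythrocytes at 2% hematocrit, 0.05% parasitemia, incubated with compounds 96 h at 37 C, 5% CO2. Growth inhibition read as loss of luminescence; two-generation exposure targets delayed-death apicoplast inhibitors.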
Cycloheximide cs: counter-screen for Shiga toxin inhibitors: cycloheximide protein synthesis inhibition. max response, %. 300,000 compounds, 12% hits. cell reporter, cycloheximide protein synthesis inhibition counterscreen; in the data active = max response mostly above about 13%, no sharp cut-off; inactive = mostly below about 14%; also: read at 38.3 µM for the half of the compounds with a filed dose; 0% is about no effect
Pf growth 48h: P. falciparum growth inhibition at 48 hours (one generation); P. falciparum luciferase growth in erythrocytes, 48 h; Potency, µM (highest dose often 28.7 µM), without a hit: at the top dose activity change, negative = inhibition, usual class: inhibitors; 310,000 compounds, 5.9% hits; also: potency is read from the fitted curve at half-maximal effect; % is scaled to controls: 0 for no effect and ±100 for the full control effect
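Luciferase-expressing P. falciparum in infected erythrocytes (2% hematocrit, 0.1% parasitemia final) in RPMI 1640/0.5% Albumax were exposed to compound for 48 hours at 37 C, 5% CO2; growth read as luminescence.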
Shiga inhibitor: inhibitors of Shiga toxin in Vero cells; Vero cells, Shiga toxin protein synthesis inhibition reporter; inhibition, % at 38.7 µM; 290,000 compounds, 9.2% hits; AID 2315; in the data active = inhibition mostly above about 28%, no sharp cut-off; inactive = mostly below about 43%; also: 0% is about no effect
* hit, by the source's call; ? = inconclusive; nt = not tested or not shown; [ ] = dose if it differs, or a comment. Compounds with a hit are over-represented: about 21% of the library has one in this group of screens. Unless noted, calls follow the shape of the dose curve; as a rule, active = well fitted inhibition curve with a large enough effect; inconclusive = small, poorly fitted or top-dose-only effect, or another doubt; inactive = no such curve, though single readings can be large or run the other way.

SMILES | NS1 function inh | Pf growth 96h | Cycloheximide cs | Pf growth 48h | Shiga inhibitor
CCC(C)(C)NC(=O)C(c1ccc(F)cc1)N(Cc1ccc(OC)cc1)C(=O)c1cnccn1 (stereo unspecified) | 0.2% | ? | 31.3* | ? | 60.4*
Nc1ccc2nc(CCc3ccccc3)[nH]c2c1 | 23.1% | 29.0% | 71.4* | 3.5% | 22.5*
O=C(/C=C/Nc1ccc(Oc2ccccc2Cl)cc1)c1ccco1 | -2.3% | -26.7% | 37.3* | ? | 117.3*
Cc1cccc2c1cnn2C(=O)CCC(=O)NCC(C)c1ccccc1 (stereo unspecified) | -6.5% | ? | -2.7 | 3.5% | -2.3
c1ccc(CN2C3=NCCCN3c3ccccc32)cc1 | 2.1% | 52.5% | -2.1 | 8.28µM* | -8.3
CCN1CCN(CCNC(=O)c2ccc(/C=C3/Sc4ccccc4N(Cc4ccccc4C)C3=O)cc2)CC1 | nt | 14.6% | -13.2 | 11.7µM* | -34.3
CCOC(=O)N1CCN(C2=C(NS(=O)(=O)c3ccc(C)cc3)C(=O)c3ccccc3C2=O)CC1 | 18.4% | 3.29µM* | 11.3 | 8.28µM* | 13.1
CCCCCCC1(C)NC(=O)N(C(C)C(=O)Nc2ccc(N3CCOCC3)cc2)C1=O (stereo unspecified) | nt | -6.6% | nt | -29.1% | nt
Cc1c(C(=O)NCC2CCCO2)sc2nc(-c3ccc(F)cc3)cn12 (stereo unspecified) | -19.6% | -7.4% | 31.7* | -0.8% | 32.4
Cc1ccc(C(C(=O)NC2CCCC2)N(C(=O)c2csnn2)C2CC2)cc1 (stereo unspecified) | 9.5% | 28.7% | -5.5 | -20.9% | -6.3
CCC(C(=O)Nc1cccc(OC)c1)n1nc(C)c2c(C)n(-c3ccccc3)nc2c1=O (stereo unspecified) | -9.4% | 38.1% | -9.9 | ? | -3.4
O=C(Nc1ccc(Oc2ncccn2)cc1)c1ccco1 | -7.7% | 20.5% | 13.0 | 40.3% | 42.7
CCOC(=O)c1csc(NC(=O)C2=COCCO2)n1 | 4.0% | 157.1% | 40.5* | 153.0% | 63.3*
Oc1ccc(CNc2ccccc2)c2cccnc12 | -6.6% | 37.5% | -2.3 | ? | 1.9
COc1ccc(N(CC(=O)N/N=C/c2ccc3c(c2)OCO3)S(=O)(=O)c2ccc(NC(C)=O)cc2)cc1 | nt | ? | -0.7 | 13.1µM* | -4.9
COc1ccc(NC(=O)NNC(=O)COc2ccc([N+](=O)[O-])c(C)c2)cc1OC | -5.5% | 74.3% | -1.9 | 11.5% | -42.2
CN1CCN(c2ccc([N+](=O)[O-])c(NCc3ccco3)c2)CC1 | -9.9% | ? | -2.9 | -8.3% | -10.0
CCN(CC(=O)N1CCOCC1)S(=O)(=O)c1ccc(Cl)cc1 | 3.9% | -9.9% | -4.5 | 14.5% | 3.5
CN(C)S(=O)(=O)c1ccc(C(=O)Nc2ccc(S(=O)(=O)NC3=NCCCCC3)cc2)cc1 | ? | ? | 3.3 | nt | 0.6
O=C(COc1cccc(Br)c1)N/N=C1\CCCc2ccccc21 | nt | 27.5% | -3.6 | 40.4% | 12.8
CCOc1cc(/C=C2\NC(=O)NC2=O)ccc1OC(C)C(=O)O (stereo unspecified) | 9.9% | -25.8% | -1.8 | -6.1% | -2.6
CC(C)(C)NC(=S)N1CCn2cccc2C1c1cccnc1 (stereo unspecified) | nt | 9.28µM* | -0.1 | 4.0% | 12.5
Cc1ccc(C(=O)OCC(=O)N2CCCC2)cc1 | -0.3% | 103.1% | 42.9* | 100.9% | 46.9*
O=C(CCC(=O)c1cccs1)Nc1nnc(C2CC2)s1 | 0.8% | nt | 17.0* | -12.0% | 4.1
O=C1C[C@@H](c2ccc(O)c(O)c2)Oc2c1ccc(O[C@@H]1O[C@H](CO)[C@@H](O)[C@H](O)[C@H]1O)c2O | nt | nt | 7.8 | nt | 9.7
SMILES | NS1 function inh | Pf growth 96h | Cycloheximide cs | Pf growth 48h | Shiga inhibitor
O=C(NCc1ccccc1)c1ccc2nc(N3CCOCC3)sc2c1 | -5.1% | -1.0% | 10.5 | 10.9% | 11.0
CC(=O)NC(=S)Nc1ccc(NC(=S)NC(=O)c2cccs2)cc1 | -1.4% | 45.6% | -4.2 | ? | -13.1
CCOC(=O)c1cc(NC(=O)c2ccccc2)c(=O)oc1C(F)(F)F | nt | -17.7% | 27.4* | ? | 15.5
Cc1ccsc1C(=O)Nc1nnc(-c2ccco2)o1 | -35.7% | -10.6% | 18.1* | ? | 14.4
CC(=O)Nc1ccc(S(=O)(=O)N2CCCC(C(=O)N3CCN(c4ccccc4)CC3)C2)cc1 (stereo unspecified) | 8.6% | 90.2% | -1.5 | ? | 7.1
CCc1noc(C)c1C(=O)N1CCCC(C(=O)c2cc(F)ccc2OC)C1 (stereo unspecified) | -0.6% | 11.7µM* | -2.8 | 7.9% | -11.1
CC1=Nc2cc(C(=O)NCCN3CCOCC3)ccc2Sc2c(C)ccc(C)c21 | -2.2% | 11.7µM* | -5.9 | ? | -13.5
CCOC(=O)N1CCN(C(=O)CCSc2ccccc2)CC1 | -8.6% | 14.7% | 53.8* | 112.5% | 85.4*
O=S(=O)(c1ccc(F)cc1)N1CCC(c2nc3ccccc3[nH]2)CC1 | 1.9% | -18.5% | -4.0 | ? | -1.2
O=C(NCc1cccs1)C1CC1 | 3.9% | -4.9% | 13.5 | -39.1% | 13.5
O=C(COC(=O)CCC(=O)c1cccs1)NC1CC1 | nt | 11.2% | 0.8 | 8.2% | -6.3
CCOC(=O)COc1ccccc1/C=C\[N+](=O)[O-] | -64.5% | 107.3% | -10.7 | 14.7µM* | -19.6
COc1ccccc1C(=O)Nc1nc2cc3c(cc2s1)OCO3 | -0.7% | 88.9% | 54.9* | 212.1% | 89.6*
Cc1cc(C(=O)Nc2ccccc2C(=O)O)ccc1NC(=O)COc1ccccc1Cl | -3.6% | ? | -3.1 | 0.3% | -27.0
Cc1cccc2nc(C(=O)Nc3cccc(C(=O)NC4CC4)c3)cn12 | nt | 96.5% | nt | 155.5% | nt
CC(NCc1ccc(Cl)c(Cl)c1)C(O)c1ccccc1 (stereo unspecified) | -7.3% | nt | -2.8 | ? | -12.7
Cc1sc2nc(CSc3ccccc3)nc(N3CCOCC3)c2c1C | -7.8% | ? | -3.1 | ? | -3.9
O=C1CC(c2ccccc2)CC(O)=C1C=Nc1ccc(O)cc1 (stereo unspecified) | 1.3% | 13.1µM* | 17.6* | 19.0% | 61.7
O=C1N=C(N2CCCCC2)S/C1=C\c1ccc(Br)cc1 | -20.0% | ? | 0.9 | 64.9% | -16.3
CC1CCN(CC(C)OC(=O)c2ccc3c(c2)OCCO3)CC1 (stereo unspecified) | -0.8% | 35.7% | 22.7* | nt | 28.1
Cc1cc(C(=O)OCC(=O)Nc2cc(S(=O)(=O)N(C)C)ccc2C)c2ccccc2n1 | nt | 3.3% | -2.4 | 2.0% | -15.1
CCn1c(C)c(/C=N/Nc2nc3ccccc3s2)c2ccccc21 | 8.7% | ? | 61.3* | ? | 104.7*
COc1ccc(-n2c(SCC(=O)Nc3cc(C(=O)O)ccc3C)nc3ccccc3c2=O)cc1Cl | 20.1% | ? | 1.1 | ? | -4.7
CC(=O)Nc1ccc2nc(NC(=O)c3ccc([N+](=O)[O-])s3)sc2c1 | 0.9% | -2.1% | 14.9 | ? | 25.7
CCN1C(=O)C(=O)N(CC(=O)Nc2ccccc2OC(F)F)C1=O | nt | ? | nt | -20.3% | nt
Cc1ccsc1/C=N/Nc1nc2ccccc2s1 | ? | ? | 69.9* | 264.5% | 146.4*
CC(=O)Nc1ccccc1C(=O)OCC(=O)c1ccccc1Cl | -18.8% | 107.1% | 23.6* | 59.1% | 53.2*
